About 83,000 compounds went through this panel and 20% of them were active in at least one assay; those are over-represented in the sample as a whole.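 Values shown are percent growth following 48 h exposure of cells in 96-well plates to a single concentration of compound; below 10 was considered active.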 The source made the active and inactive calls.
Columns and labels:
Assay in all cases: NCI-60 one-dose screen, 48 h (100 = growth as untreated, 0 = no growth, -100 = all killed)
NCI-H23 lung = conditions: 10 µM unless noted
NCI-H226 lung = conditions: 10 µM unless noted
NCI-H322M lung = conditions: 10 µM unless noted
HOP-62 NSCLC = conditions: 10 µM unless noted
NCI-H460 lung = conditions: 10 µM unless noted
HOP-92 NSCLC = conditions: 10 µM unless noted
NCI-H522 lung = conditions: 10 µM unless noted
A549/ATCC NSCLC = conditions: 10 µM unless noted
786-0 renal = conditions: 10 µM unless noted
COLO 205 colon = conditions: 10 µM unless noted
DU-145 prostate = conditions: 10 µM unless noted
K-562 leukemia = conditions: 10 µM unless noted
MALME-3M melanoma = conditions: 10 µM unless noted
MDA-MB-231 breast = conditions: 10 µM unless noted
SF-268 CNS = conditions: 10 µM unless noted
SF-295 CNS = conditions: 10 µM unless noted
SF-539 CNS = conditions: 10 µM unless noted
UACC-257 melanoma = conditions: 10 µM
M14 melanoma = conditions: 10 µM unless noted
RXF 393 renal = conditions: 10 µM unless noted

Measured: growth

Cc1nc(-c2cc3ccccc3c(N3CCN(C)CC3)n2)cs1
inactive: NCI-H23 lung 99.9% | NCI-H226 lung 101% | NCI-H322M lung 106% | HOP-62 NSCLC 98.1% | NCI-H460 lung 103% | HOP-92 NSCLC 61.1% | NCI-H522 lung 94% | A549/ATCC NSCLC 97.7% | 786-0 renal 93.2% | COLO 205 colon 88.5% | DU-145 prostate 109% | K-562 leukemia 91.5% | MALME-3M melanoma 96.5% | MDA-MB-231 breast 90.3% | SF-268 CNS 87.3% | SF-295 CNS 93.1% | SF-539 CNS 85.2% | UACC-257 melanoma 101% | M14 melanoma 95.4%

CS(=O)(=O)c1nccc(-c2c(-c3ccc(F)c(OCCc4ccc(F)cc4)c3)nc3sccn23)n1
active: NCI-H322M lung -89.1% | NCI-H460 lung -56% | HOP-92 NSCLC -26.3% | NCI-H522 lung -74.5% | DU-145 prostate -91.6% | MDA-MB-231 breast 1.19% | UACC-257 melanoma -81.4%
inactive: NCI-H23 lung 10.7% | NCI-H226 lung 78.1% | HOP-62 NSCLC 15.1% | A549/ATCC NSCLC 83.5% | 786-0 renal 87.3% | COLO 205 colon 86.9% | MALME-3M melanoma 91.7% | RXF 393 renal 77.7% | SF-268 CNS 82.8% | SF-295 CNS 89% | SF-539 CNS 76.3% | M14 melanoma 83.9%

O=C(Cn1cc(CN2C(=O)c3ccc([N+](=O)[O-])cc3C2=O)nn1)Nc1ccc(F)cc1Cl
inactive: NCI-H23 lung 98% | NCI-H226 lung 101% | NCI-H322M lung 100% | HOP-62 NSCLC 109% | NCI-H460 lung 106% | HOP-92 NSCLC 79.7% | NCI-H522 lung 93.1% | A549/ATCC NSCLC 99.1% | 786-0 renal 93.9% | COLO 205 colon 110% | DU-145 prostate 106% | K-562 leukemia 97.9% | MALME-3M melanoma 83.3% | MDA-MB-231 breast 92.4% | SF-268 CNS 99.8% | SF-295 CNS 104% | SF-539 CNS 93.9% | UACC-257 melanoma 97.8% | M14 melanoma 94.8%

CS(=O)(=O)c1nccc(-c2c(-c3ccc(F)c(OCCc4ccccc4)c3)nc3sccn23)n1
inactive: NCI-H23 lung 100% | NCI-H226 lung 89.2% | HOP-62 NSCLC 103% | NCI-H460 lung 28.8% | HOP-92 NSCLC 50.1% | A549/ATCC NSCLC 99% | 786-0 renal 98.2% | COLO 205 colon 112% | MALME-3M melanoma 119% | MDA-MB-231 breast 89.4% | RXF 393 renal 99.1% | SF-268 CNS 98.7% | SF-295 CNS 97.2% | SF-539 CNS 93% | M14 melanoma 83.2%
active: NCI-H322M lung -26.9% | NCI-H522 lung -12.5% | DU-145 prostate -87.9% | UACC-257 melanoma -16.4%

CS(=O)(=O)c1ccc2c(c1)c1c(n2C(=O)c2ccc(Cl)cc2)CCCC1
active: NCI-H522 lung -44.2% | COLO 205 colon -1.12% | RXF 393 renal -12.1% | SF-539 CNS 1.96%
inactive: NCI-H23 lung 45% | NCI-H226 lung 60.9% | NCI-H322M lung 43.8% | HOP-62 NSCLC 43.1% | NCI-H460 lung 12.3% | HOP-92 NSCLC 35% | A549/ATCC NSCLC 50.6% | 786-0 renal 43.6% | DU-145 prostate 36% | MALME-3M melanoma 43.7% | MDA-MB-231 breast 39.9% | SF-268 CNS 62.1% | SF-295 CNS 22.5% | UACC-257 melanoma 56.8% | M14 melanoma 28.8%

C=C1C(=O)O[C@@H]2C[C@@H](C)/C=C\C(=O)[C@](C)(OC(C)=O)C[C@H](OC(=O)/C(C)=C\C)[C@@H]12
inactive: NCI-H322M lung 88% | HOP-62 NSCLC 74.6% | NCI-H460 lung 20% | A549/ATCC NSCLC 72.9% | SF-295 CNS 70.6%
active: NCI-H23 lung -13.9% | NCI-H226 lung -43.4% | HOP-92 NSCLC -35.6% | NCI-H522 lung -82.4% | 786-0 renal -62.8% | COLO 205 colon -78.3% | DU-145 prostate 3.77% | MALME-3M melanoma -36.4% | MDA-MB-231 breast -71.8% | RXF 393 renal -88.1% | SF-268 CNS -1.46% | SF-539 CNS -57.5% | UACC-257 melanoma -76.1% | M14 melanoma -37.1%

Cn1c2ccccc2c2c3c(c4c5ccc(Br)cc5oc4c21)C(=O)N(O)C3=O
inactive: NCI-H23 lung 80% | NCI-H226 lung 70.9% | NCI-H322M lung 96.8% | HOP-62 NSCLC 59.8% | NCI-H460 lung 42.3% | HOP-92 NSCLC 81.6% | NCI-H522 lung 48.7% | A549/ATCC NSCLC 85.6% | 786-0 renal 89.8% | COLO 205 colon 86.7% | DU-145 prostate 86.1% | K-562 leukemia 61.7% | MALME-3M melanoma 113% | MDA-MB-231 breast 94.5% | SF-268 CNS 78.6% | SF-295 CNS 53.4% | SF-539 CNS 96.2% | UACC-257 melanoma 94.2% | M14 melanoma 89.3%

COc1ccc(C2CC(c3ccc(Nc4nc(NCCO)nc(Nc5ccc(Cl)cc5)n4)cc3)=Nc3c(N)nc(N)nc3N2)cc1 (configuration not stated)
active: K-562 leukemia -10.1%
inactive: NCI-H23 lung 57.8% | NCI-H226 lung 88.7% | NCI-H322M lung 93.2% | HOP-62 NSCLC 37.4% | NCI-H460 lung 63% | HOP-92 NSCLC 74.6% | NCI-H522 lung 56.1% | A549/ATCC NSCLC 95.1% | 786-0 renal 71% | COLO 205 colon 92.1% | DU-145 prostate 73.1% | MALME-3M melanoma 113% | MDA-MB-231 breast 77.3% | SF-268 CNS 81.6% | SF-295 CNS 82% | SF-539 CNS 84.4% | UACC-257 melanoma 113% | M14 melanoma 94.7%

Cc1ccc(-c2cc(-c3ccc(N(C)C)cc3)n3c(n2)nc2ccccc23)cc1
inactive: NCI-H23 lung 57.1% | NCI-H226 lung 57% | NCI-H322M lung 103% | HOP-62 NSCLC 83.1% | NCI-H460 lung 61.7% | HOP-92 NSCLC 21.7% | NCI-H522 lung 25.4% | A549/ATCC NSCLC 56.5% | 786-0 renal 80.8% | COLO 205 colon 92.5% | DU-145 prostate 87.2% | K-562 leukemia 29.2% | MALME-3M melanoma 96.1% | MDA-MB-231 breast 66% | SF-268 CNS 88.7% | SF-295 CNS 55% | SF-539 CNS 89.8% | UACC-257 melanoma 65.8% | M14 melanoma 77.2%

C/C(=C(/c1ccc(O)cc1)c1ccc(OCCN2CCCC2)cc1)c1ccc(Cl)cc1
active: NCI-H460 lung -1.6% | COLO 205 colon -86.6% | MALME-3M melanoma -39.9% | RXF 393 renal 3.89% | SF-539 CNS 0.146% | UACC-257 melanoma -77.6% | M14 melanoma -64.7%
inactive: NCI-H23 lung 46.8% | NCI-H226 lung 72.3% | NCI-H322M lung 53.8% | HOP-62 NSCLC 63.1% | HOP-92 NSCLC 50.3% | NCI-H522 lung 61.1% | A549/ATCC NSCLC 47.6% | 786-0 renal 45.7% | DU-145 prostate 65.1% | MDA-MB-231 breast 40.9% | SF-268 CNS 60.9% | SF-295 CNS 67.8%

CC[C@@](C)(NC(=O)C(C)(C)NC(=O)[C@@H](NC(=O)[C@@H]1CCCN1C(=O)C(C)(C)NC(=O)[C@H](CC(C)C)NC(=O)CNC(=O)C(C)(C)NC(=O)[C@@H](NC(=O)C(C)(C)NC(=O)[C@H](CCC(N)=O)NC(=O)[C@H](C)NC(=O)C(C)(C)NC(=O)[C@H](C)NC(=O)C(C)(C)NC(=O)[C@@H]1CCCN1C(=O)C(C)(C)NC(C)=O)C(C)C)C(C)C)C(=O)N[C@@H](CCC(N)=O)C(=O)N[C@@H](CCC(N)=O)C(=O)N[C@H](CO)Cc1ccccc1
active: HOP-92 NSCLC -13.3% [4.25 µM] | NCI-H522 lung -1.04% [4.25 µM] | COLO 205 colon -12.5% [4.25 µM] | MALME-3M melanoma -21.3% [4.25 µM]
inactive: NCI-H23 lung 14.9% [4.25 µM] | NCI-H226 lung 61.3% [4.25 µM] | NCI-H322M lung 58.4% [4.25 µM] | HOP-62 NSCLC 51.9% [4.25 µM] | NCI-H460 lung 39.4% [4.25 µM] | A549/ATCC NSCLC 50.1% [4.25 µM] | 786-0 renal 77.2% [4.25 µM] | DU-145 prostate 30.9% [4.25 µM] | K-562 leukemia 29.1% [4.25 µM] | MDA-MB-231 breast 32.4% [4.25 µM] | RXF 393 renal 29.1% [4.25 µM] | SF-268 CNS 31.6% [4.25 µM] | SF-295 CNS 86.6% [4.25 µM] | SF-539 CNS 28.7% [4.25 µM] | M14 melanoma 65.9% [4.25 µM]

COc1cc2c3c(n(CCCNC4CCCCC4)c(=O)c2cc1OC)-c1cc2c(cc1C3=O)OCO2
active: NCI-H23 lung -51.7% | NCI-H322M lung -80.3% | HOP-62 NSCLC -78.9% | NCI-H460 lung -80.1% | NCI-H522 lung -60.5% | A549/ATCC NSCLC -87.5% | 786-0 renal -82.8% | COLO 205 colon -79.2% | DU-145 prostate -68.4% | MALME-3M melanoma -46.9% | MDA-MB-231 breast -78.1% | SF-539 CNS -85.5%
inactive: NCI-H226 lung 82.5% | HOP-92 NSCLC 91.5% | RXF 393 renal 76.6% | SF-268 CNS 70.1% | SF-295 CNS 66.1% | UACC-257 melanoma 96.9% | M14 melanoma 33%

COc1ccc(-c2oc3cc(O)cc(O)c3c(=O)c2OC)cc1O
active: NCI-H460 lung 8.84% | NCI-H522 lung -21% | RXF 393 renal -29.9% | SF-295 CNS -24.1% | SF-539 CNS -34.6%
inactive: NCI-H23 lung 25.7% | NCI-H226 lung 73.6% | NCI-H322M lung 41.2% | HOP-62 NSCLC 29.1% | HOP-92 NSCLC 41.2% | A549/ATCC NSCLC 38% | 786-0 renal 38.8% | COLO 205 colon 91.4% | DU-145 prostate 15.7% | MALME-3M melanoma 68.8% | MDA-MB-231 breast 32.7% | SF-268 CNS 45.2% | UACC-257 melanoma 78.8% | M14 melanoma 28.3%

— PubChem BioAssay (NCI)
